Data reported in PubChem BioAssay (NCATS).
Records with an inconclusive call do not appear. Activity calls are given as the source filed them. Calls follow the shape of the dose curve; as a rule, active = well fitted curve in the direction sought with a large enough effect; inconclusive = small, poorly fitted or top-dose-only effect, or another doubt; inactive = no such curve, though single readings can be large; an effect the other way counts as inactive or inconclusive.

Columns and labels:
[1] = Cell Viability - H-4-II-E (AID 543);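 also: cells exposed to compound for 40 hours; % is scaled to controls: 0 for no effect and ±100 for the full control effect; nearly all actives have a fitted effect of over 35% in size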
Summary of the method: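 Here, cytotoxicity is measured in the rat hepatoma line H-4-II-E as loss of intracellular ATP after 40 hr compound treatment, detected by luciferase luminescence.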

[2] = Cell Viability - SH-SY5Y (AID 544); conditions: SH-SY5Y neuroblastoma cell viability; viability change, negative = cytotoxic: at 92.2 µM (top of the series);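 also: cells exposed to compound for 40 hours; nearly all actives have a fitted effect of over 55% in size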
Summary of the method: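 Cytotoxicity is scored as a concentration-dependent fall in intracellular ATP in human SH-SY5Y cells treated 40 hr in complete culture medium. Potency is expressed as AC50 from a Hill equation fit.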

[3] = Cell Viability - Renal Proximal Tubule (AID 545);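 also: cells exposed to compound for 40 hours; nearly all actives have a fitted effect of over 40% in size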
Summary of the method: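 Primary rat renal proximal tubule cells (1000/well) were treated with compounds for 40 hr at 37 °C in complete medium. Intracellular ATP was measured by CellTiter-Glo luminescence, and AC50 values came from Hill-equation fits of concentration-response data.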

[4] = Cell Viability - Mesenchymal (AID 546);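 also: cells exposed to compound for 40 hours before reading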
Summary of the method: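 Normal human renal glomerulus-derived kidney mesenchymal cells, 1000 per well in complete medium, were treated with compounds for 40 hr at 37 °C. Viability was read as intracellular ATP by CellTiter-Glo luminescence; AC50 values came from Hill-equation fits of qHTS concentration-response data.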

[5] = Cellular Toxicity (caspase-3) HepG2 (AID 654);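 also: cells exposed to compound for 16 hours before reading; 0% = DMSO alone and 100% = caspase signal from 100 µM tamoxifen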
Summary of the method: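 qHTS, HepG2, 1500 cells/well, complete medium; cpd 16 h 37 °C; Caspase-Glo 3/7, 20 min RT; lum. Norm: DMSO vs 100 uM tamoxifen; AC50 Hill fit.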

[6] = Cellular Toxicity (caspase-3) Jurkat (AID 655); conditions: Jurkat caspase-3 activation, luminescence; caspase-3 activation: at 92.2 µM (top of the series), DMSO = 0%, tamoxifen = 100%;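 also: cells exposed to compound for 16 h at 37 °C before reading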
Summary of the method: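 Jurkat cells (5000/well) in complete medium were treated with compounds for 16 hr at 37 °C, then Caspase-Glo 3/7 luminescence was read after 20 min at room temperature. Data normalized to DMSO (basal) and 100 uM tamoxifen (100%); AC50 from Hill fit.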

[7] = Cellular Toxicity (caspase-3) HUV-EC-C (AID 656)
Summary of the method: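 HUV-EC-C endothelial cells, 1000/well, were pre-incubated 5 hr at 37°C, then exposed to compounds for 16 hr at 37°C. Caspase-Glo 3/7 luminescence was read after 20 min at room temperature. AC50 came from Hill fits, normalized to DMSO and 100 uM tamoxifen.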

[8] = Cellular Toxicity (caspase-3) SHSY5Y (AID 657)
Summary of the method: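 SH-SY5Y human neuroblastoma cells (1500/well) were treated with compounds for 16 h at 37 °C, then Caspase-Glo 3/7 luminescence was read after 1 h at room temperature. Data normalized to DMSO and 10 uM staurosporine; AC50 from Hill fits.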

[9] = Cellular Toxicity (caspase-3) BJ (AID 658);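 also: 0% = DMSO basal and 100% = 10 µM staurosporine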
Summary of the method: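 Luminescent aminoluciferin-substrate cleavage reports caspase 3/7 activity in normal human BJ fibroblasts after 16 hr compound exposure at 37 °C. Normalized to DMSO (basal) and 10 uM staurosporine (100%); AC50 from Hill fit of concentration-response.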

[10] = Cellular Toxicity (caspase-3) MRC-5 (AID 659);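 also: 0% = DMSO basal and 100% = 10 µM staurosporine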
Summary of the method: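 Luminescence from caspase-cleaved aminoluciferin substrate (Caspase-Glo 3/7, 1 hr RT) reports caspase 3/7 activity in MRC-5 lung fibroblasts after 16 hr compound exposure. Normalized to DMSO basal and 10 uM staurosporine as 100%; AC50 from Hill fits.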

[11] = Cellular Toxicity (caspase-3) Mesangial (AID 660); conditions: mesangial cells, normalized: DMSO 0%, 100 µM tamoxifen 100%; at 91.7 µM (top of the series);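 also: combined caspase 3 and 7 activity read by Caspase-Glo luminescence; cells exposed to compound for 16 h before the caspase read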
Summary of the method: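 Concentration-response qHTS: compound-induced rise in caspase 3/7 luminescence in human mesangial cells after 16 h, normalized to DMSO and 100 uM tamoxifen controls.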

[12] = Cellular Toxicity (caspase-3) SK-N-SH (AID 661);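 also: 0% = DMSO basal and 100% = 10 µM staurosporine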
Summary of the method: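 Caspase 3/7 activation is measured as a luminescence increase from aminoluciferin released by substrate cleavage in SK-N-SH cells after 16 hr compound treatment; values are AC50 from concentration-response curves.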

[13] = Cellular Toxicity (caspase-3) H-4-II-E (AID 663); conditions: H-4-II-E rat hepatoma, scaled: DMSO 0%, 100 µM tamoxifen 100%; at 92.2 µM (top of the series);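 also: cells exposed to compound for 16 hr before readout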
Summary of the method: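 Luminescence from caspase-cleaved aminoluciferin substrate, read 20 min after reagent addition, reports caspase 3/7 activation in rat H-4-II-E cells after 16 hr compound exposure. Normalized to DMSO (basal) and 100 uM tamoxifen (100%); AC50 from Hill fits.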

[14] = Cellular Toxicity (caspase-3) Hek293 (AID 664); conditions: HEK293 caspase-3 activation, DMSO = 0%, 100 µM tamoxifen = 100%; at 92.2 µM (top of the series);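 also: cells exposed to compound for 16 h at 37 °C before readout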
Summary of the method: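 Activation of caspase-3/7 is measured as increased luminescence from cleaved peptide-aminoluciferin substrate in HEK293 cells treated 16 hours at 37 °C. AC50 values come from Hill-equation fits of concentration-response data.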

[15] = Cellular Toxicity (caspase-3) N2a (AID 665);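 also: compound exposure lasted 16 h at 37 °C before readout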
Summary of the method: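 Plated mouse neuroblastoma N2a cells received titrated compounds for 16 h in complete medium. Caspase activity was then detected with a peptide-aminoluciferin luminescent reagent.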

[16] = Cellular Toxicity (caspase-3) NIH 3T3 (AID 666);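 also: 0% = DMSO basal and 100% = 100 µM tamoxifen stimulation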
Summary of the method: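 Concentration-response qHTS in NIH 3T3 mouse fibroblasts scores caspase-3/7 activation as rising luminescence after 16 hr compound exposure. Signals are scaled between DMSO-only and 100 uM tamoxifen.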

[17] = Cellular Toxicity (caspase-3) Renal Proximal Tubule (AID 667); conditions: Potency: caspase-3 activation;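 also: cells exposed to compound for 16 hours at 37 °C before detection; 0% = DMSO basal and 100% = 10 µM staurosporine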
Summary of the method: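 Primary rat proximal tubule cells, 1000/well, 5 h plating at 37 °C, then compound 16 h at 37 °C. Caspase-Glo 3/7 reagent, 1 h RT, luminescence. Normalized to DMSO (basal) and 10 uM staurosporine (100%); Hill-fit AC50.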

[18] = target: Cytochrome P450 3A4 (Homo sapiens) (UniProt P08684); assay: qHTS Assay for Inhibitors and Substrates of Cytochrome P450 3A4 (AID 884); also: % is scaled to controls: 0 for no effect and ±100 for the full control effect; nearly all actives have a fitted effect of over 50% in size
Cytochrome P450 3A4 (Homo sapiens), sequence (P08684 whole entry, looked up): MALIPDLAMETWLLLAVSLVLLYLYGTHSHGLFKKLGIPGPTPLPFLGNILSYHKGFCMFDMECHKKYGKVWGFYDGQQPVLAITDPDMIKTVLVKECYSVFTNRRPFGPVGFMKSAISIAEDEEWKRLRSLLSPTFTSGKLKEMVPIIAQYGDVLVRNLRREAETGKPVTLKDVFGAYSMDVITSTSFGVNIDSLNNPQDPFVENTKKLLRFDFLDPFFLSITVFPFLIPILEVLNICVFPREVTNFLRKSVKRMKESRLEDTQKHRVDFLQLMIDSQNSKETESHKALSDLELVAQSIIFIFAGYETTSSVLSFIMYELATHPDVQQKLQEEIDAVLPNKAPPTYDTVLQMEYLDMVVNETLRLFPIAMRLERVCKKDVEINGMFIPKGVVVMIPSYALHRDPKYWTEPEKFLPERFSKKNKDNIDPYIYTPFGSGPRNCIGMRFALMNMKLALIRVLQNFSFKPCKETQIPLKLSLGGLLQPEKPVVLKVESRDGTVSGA
Summary of the method: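 20 nM human CYP3A4 with 25 uM Luciferin-PPXE (at KM) in 200 mM KPO4, preincubated 10 min with compound; NADPH regeneration started a 60 min RT reaction. Luciferin detected by luminescence, normalized to 57 uM ketoconazole as full inhibition.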

[19] = Cell Viability - LYMP2-001 (AID 921);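 also: 0% = DMSO only and full inhibition = tetraoctylammonium bromide control wells; nearly all actives have a fitted effect of over 70% in size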
Summary of the method: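 Human lymphoblastoid cells (Coriell), 2500 per well, were preincubated 5 hr at 37 C, then exposed to compounds in complete medium for 24 hr at 37 C. Cellular ATP was read by CellTiter-Glo luminescence; AC50 from Hill fits of concentration-response data.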

[20] = target: Cytochrome P450 3A4 (Homo sapiens) (UniProt P08684); assay: qHTS Assay for Activators of Cytochrome P450 3A4 (AID 885); also: nearly all actives have a fitted effect of over 65% in size
Summary of the method: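 Human CYP3A4 (20 nM) with Luciferin-PPXE at 25 uM (its KM) in 200 mM KPO4; 10 min compound preincubation, then NADPH regeneration and 60 min reaction at RT. Luciferin read by luminescence; normalized to 57 uM ketoconazole full inhibition.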

CC(=O)c1cccc([N+](=O)[O-])c1
inactive: Potency [1] | Potency [2] | Potency [3] | Potency [4] | Potency [5] | caspase-3 activation [6] -0.656% | outcome [7] | outcome [8] | outcome [9] | outcome [10] | caspase-3 activation [11] 1.01% | outcome [12] | caspase-3 activation [13] -1.03% | caspase-3 activation [14] 2.43% | outcome [15] | outcome [16] | Potency [17] | Potency [18] | Potency [19]

Fc1ccccc1
inactive: Potency [1] | Potency [2] | Potency [3] | Potency [4] | Potency [5] | caspase-3 activation [6] 0.771% | outcome [7] | outcome [8] | outcome [9] | outcome [10] | caspase-3 activation [11] -0.0832% | outcome [12] | caspase-3 activation [13] -0.374% | caspase-3 activation [14] -1.91% | outcome [15] | outcome [16] | Potency [17] | Potency [18] | Potency [19]

CCC(C)=O
inactive: Potency [1] | Potency [2] | Potency [3] | Potency [4] | Potency [5] | caspase-3 activation [6] -0.0185% | outcome [7] | outcome [8] | outcome [9] | outcome [10] | caspase-3 activation [11] -0.0673% | outcome [12] | caspase-3 activation [13] 0.152% | caspase-3 activation [14] -2.5% | outcome [15] | outcome [16] | Potency [17] | Potency [18] | Potency [19]

CC(=C/C=C/C(C)=C/C=C/C=C(C)/C=C/C=C(C)/C=C/C(=O)O)/C=C/C(=O)O
inactive: Potency [1] | Potency [2] | Potency [3] | Potency [4] | Potency [5] | caspase-3 activation [6] -0.472% | outcome [7] | outcome [8] | outcome [9] | outcome [10] | caspase-3 activation [11] -0.768% | outcome [12] | caspase-3 activation [13] 0.467% | caspase-3 activation [14] -1.17% | outcome [15] | outcome [16] | Potency [17] | Potency [18] | Potency [19]

C[C@@H]1CC2(OC[C@]3(C)O[C@H]23)O[C@H]2C[C@@]3(C)[C@@H]4CC[C@H]5C(C)(C)C(O[C@@H]6OC[C@@H](O)[C@H](O)[C@H]6O)CC[C@@]56C[C@@]46CC[C@]3(C)[C@@H]12 (stereo partly specified)
inactive: Potency [1] | Potency [2] | Potency [3] | Potency [4] | Potency [5] | caspase-3 activation [6] 2.9% | outcome [7] | outcome [8] | outcome [9] | outcome [10] | caspase-3 activation [11] 2.15% | outcome [12] | caspase-3 activation [13] 2.6% | caspase-3 activation [14] 3.04% | outcome [15] | outcome [16] | Potency [17] | Potency [18] | Potency [19]

CC=O
inactive: Potency [1] | Potency [2] | Potency [3] | Potency [4] | Potency [5] | caspase-3 activation [6] -1.03% | outcome [7] | outcome [8] | outcome [9] | outcome [10] | caspase-3 activation [11] 1.5% | outcome [12] | caspase-3 activation [13] 1.97% | caspase-3 activation [14] 2.27% | outcome [15] | outcome [16] | Potency [17] | Potency [19]

Cc1ccc(N(C)C)cc1
inactive: Potency [1] | Potency [2] | Potency [3] | Potency [4] | Potency [5] | caspase-3 activation [6] 2.02% | outcome [7] | outcome [8] | outcome [9] | outcome [10] | caspase-3 activation [11] 0.102% | outcome [12] | caspase-3 activation [13] -1.01% | caspase-3 activation [14] -0.882% | outcome [15] | outcome [16] | Potency [17] | Potency [18] | Potency [19]

O=C(O)c1ccccc1Cl
inactive: Potency [1] | Potency [2] | Potency [3] | Potency [4] | Potency [5] | caspase-3 activation [6] -0.163% | outcome [7] | outcome [8] | outcome [9] | outcome [10] | caspase-3 activation [11] -0.834% | outcome [12] | caspase-3 activation [13] 0.73% | caspase-3 activation [14] -0.14% | outcome [15] | outcome [16] | Potency [17] | Potency [18] | Potency [19]

Nc1cc(Cl)c([N+](=O)[O-])cc1O
inactive: Potency [1] | Potency [2] | Potency [3] | Potency [4] | Potency [5] | caspase-3 activation [6] 1.7% | outcome [7] | outcome [8] | outcome [9] | outcome [10] | caspase-3 activation [11] -0.0539% | outcome [12] | caspase-3 activation [13] 1.74% | caspase-3 activation [14] 5.51% | outcome [15] | outcome [16] | Potency [17] | outcome [20] | Potency [19]

CC(=O)OCCC(C)C
inactive: Potency [1] | Potency [2] | Potency [3] | Potency [4] | Potency [5] | caspase-3 activation [6] 0.836% | outcome [7] | outcome [8] | outcome [9] | outcome [10] | caspase-3 activation [11] 0.804% | outcome [12] | caspase-3 activation [13] -0.942% | caspase-3 activation [14] -0.0363% | outcome [15] | outcome [16] | Potency [17] | Potency [18] | Potency [19]

Cc1ccc(C)c([N+](=O)[O-])c1
inactive: Potency [1] | Potency [2] | Potency [3] | Potency [4] | Potency [5] | caspase-3 activation [6] 1.04% | outcome [7] | outcome [8] | outcome [9] | outcome [10] | caspase-3 activation [11] 0.386% | outcome [12] | caspase-3 activation [13] -0.213% | caspase-3 activation [14] 0.434% | outcome [15] | outcome [16] | Potency [17] | Potency [18] | Potency [19]

CC(C)(O)C(=O)O
inactive: Potency [1] | Potency [2] | Potency [3] | Potency [4] | Potency [5] | caspase-3 activation [6] -0.979% | outcome [7] | outcome [8] | outcome [9] | outcome [10] | caspase-3 activation [11] -0.246% | outcome [12] | caspase-3 activation [13] -0.178% | caspase-3 activation [14] 0.779% | outcome [15] | outcome [16] | Potency [17] | Potency [18] | Potency [19]

CC(=O)OC(C)C
inactive: Potency [1] | Potency [2] | Potency [3] | Potency [4] | Potency [5] | caspase-3 activation [6] -0.432% | outcome [7] | outcome [8] | outcome [9] | outcome [10] | caspase-3 activation [11] 0.284% | outcome [12] | caspase-3 activation [13] 0.45% | caspase-3 activation [14] 0.887% | outcome [15] | outcome [16] | Potency [17] | Potency [18] | Potency [19]
